This is part of a sample that, as a whole, favours compounds with a hit. Of some 83,000 tested, about 20% had one in any assay.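 Negative percent growth values reflect cell death: -40 means 40% of the cells present at the start died, and -100 means all died.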 Calls of active or inactive are those of the source. Rule for the calls: active = growth percent below 10; inactive = the rest.
What was measured:
Test in all cases: NCI-60 one-dose screen, 48 h (100 = growth as untreated, 0 = no growth, -100 = all killed)
Conditions in all cases: 10 µM unless noted
NCI-H23 lung = test system: NCI-H23 lung
NCI-H226 lung = test system: NCI-H226 lung
NCI-H322M lung = test system: NCI-H322M lung
HOP-62 NSCLC = test system: HOP-62 NSCLC
HOP-92 NSCLC = test system: HOP-92 NSCLC
NCI-H522 lung = test system: NCI-H522 lung
A549/ATCC NSCLC = test system: A549/ATCC NSCLC
786-0 renal = test system: 786-0 renal
COLO 205 colon = test system: COLO 205 colon
DU-145 prostate = test system: DU-145 prostate
K-562 leukemia = test system: K-562 leukemia
MALME-3M melanoma = test system: MALME-3M melanoma
MDA-MB-231 breast = test system: MDA-MB-231 breast
SF-268 CNS = test system: SF-268 CNS
SF-295 CNS = test system: SF-295 CNS
SF-539 CNS = test system: SF-539 CNS
UACC-257 melanoma = test system: UACC-257 melanoma
M14 melanoma = test system: M14 melanoma
RXF 393 renal = test system: RXF 393 renal
NCI-H460 lung = test system: NCI-H460 lung

Measured: growth

CCCCCCCCCCCCCCCC(=O)OC[C@@]1(O)C[C@@]23CC[C@@H]4C(C)(C)[C@H](O)CC[C@@]4(C)[C@@H]2CC[C@H]1C3
inactive: NCI-H23 lung 98% | NCI-H226 lung 99.2% | NCI-H322M lung 114% | HOP-62 NSCLC 101% | HOP-92 NSCLC 113% | NCI-H522 lung 91.2% | A549/ATCC NSCLC 104% | COLO 205 colon 115% | DU-145 prostate 108% | K-562 leukemia 98% | MALME-3M melanoma 114% | MDA-MB-231 breast 110% | SF-268 CNS 101% | SF-295 CNS 112% | SF-539 CNS 97.8% | UACC-257 melanoma 110%
active: 786-0 renal 0.227% | M14 melanoma -30.4%

COc1ccc2c(Nc3ccc(NS(C)(=O)=O)cc3)c3ccccc3nc2c1
active: NCI-H23 lung -18.6% | NCI-H226 lung -27.1% | NCI-H322M lung 9.34% | HOP-62 NSCLC -0.998% | HOP-92 NSCLC -16.6% | NCI-H522 lung -58.6% | A549/ATCC NSCLC -71.2% | COLO 205 colon -74.1% | DU-145 prostate 8.86% | K-562 leukemia 6.83% | MALME-3M melanoma -50.7% | MDA-MB-231 breast 3.5% | RXF 393 renal -73.9% | SF-268 CNS -2.84% | SF-295 CNS -27.9% | SF-539 CNS -0.512% | UACC-257 melanoma -78% | M14 melanoma -53.6%
inactive: 786-0 renal 18.4%

CS(=O)(=O)OCCN(CCOS(C)(=O)=O)c1ccc(/C=N/Nc2ccc([N+](=O)[O-])cc2[N+](=O)[O-])cc1
inactive: NCI-H23 lung 73.6% | NCI-H226 lung 81.4% | NCI-H322M lung 94.5% | HOP-62 NSCLC 92.8% | HOP-92 NSCLC 71.8% | NCI-H522 lung 91.5% | A549/ATCC NSCLC 80.8% | 786-0 renal 101% | COLO 205 colon 90% | DU-145 prostate 99.7% | K-562 leukemia 102% | MALME-3M melanoma 86.8% | MDA-MB-231 breast 71.6% | RXF 393 renal 102% | SF-268 CNS 94.1% | SF-295 CNS 79.2% | SF-539 CNS 80.5% | UACC-257 melanoma 96.9% | M14 melanoma 99.3%

COc1ccccc1Nc1cc(O)c2c(=O)cc(-c3ccccc3)oc2c1
inactive: NCI-H23 lung 51.5% | NCI-H226 lung 76.8% | NCI-H322M lung 80.1% | HOP-62 NSCLC 35.6% | HOP-92 NSCLC 62.2% | A549/ATCC NSCLC 33.7% | 786-0 renal 49.2% | COLO 205 colon 76.8% | DU-145 prostate 45.6% | K-562 leukemia 11.6% | MALME-3M melanoma 44.1% | MDA-MB-231 breast 39.2% | SF-268 CNS 44.9% | SF-295 CNS 25.9% | SF-539 CNS 28.3% | UACC-257 melanoma 54% | M14 melanoma 20.8%
active: NCI-H522 lung 7.64%

COc1ccc(/C=N/NC(=O)c2cccc3cc[nH]c23)cc1O
active: SF-295 CNS -20.3% | SF-539 CNS -18.8% | M14 melanoma 0.307%
inactive: NCI-H23 lung 55.7% | NCI-H226 lung 90.4% | NCI-H322M lung 49.8% | HOP-62 NSCLC 36.3% | HOP-92 NSCLC 57.2% | A549/ATCC NSCLC 50.5% | 786-0 renal 30.9% | COLO 205 colon 55.7% | DU-145 prostate 28.3% | K-562 leukemia 27.8% | MALME-3M melanoma 43% | MDA-MB-231 breast 55.2% | SF-268 CNS 53% | UACC-257 melanoma 47.3%

C#CCn1cc(C=C2C(=O)NC(=S)NC2=O)c2cc(Cl)ccc21
active: NCI-H23 lung -4.83% | HOP-62 NSCLC -5.32% | 786-0 renal -54.2% | DU-145 prostate 3.03% | MDA-MB-231 breast -26.1% | SF-268 CNS 6.45% | SF-539 CNS -57.2%
inactive: NCI-H226 lung 61.6% | NCI-H322M lung 80.3% | HOP-92 NSCLC 48.4% | NCI-H522 lung 51.1% | A549/ATCC NSCLC 98.3% | COLO 205 colon 33.2% | K-562 leukemia 15% | MALME-3M melanoma 43.5% | SF-295 CNS 46.4% | UACC-257 melanoma 61.7% | M14 melanoma 44.4%

Clc1ccc(C2CC(c3cccc(Nc4ccncc4)c3)=NN2c2ccc(Cl)cc2)cc1 (stereo not drawn)
active: HOP-62 NSCLC -44.4% | NCI-H522 lung -44% | A549/ATCC NSCLC 9.48% | 786-0 renal -71.7% | COLO 205 colon -61.5% | K-562 leukemia -1.93% | MALME-3M melanoma -64.4% | SF-295 CNS -79.2% | M14 melanoma -80.1%
inactive: NCI-H23 lung 47.7% | NCI-H226 lung 91.9% | NCI-H322M lung 54.9% | HOP-92 NSCLC 46.3% | DU-145 prostate 17.6% | MDA-MB-231 breast 19% | SF-268 CNS 60.2% | SF-539 CNS 71.2% | UACC-257 melanoma 64.7%

CCCCCCCCCCCCCCCC(=O)OC[C@@]1(O)C[C@@]23CC[C@@H]4C(C)(C)CCC[C@@]4(C)[C@@H]2CC[C@H]1C3
active: M14 melanoma -51.8%
inactive: NCI-H23 lung 102% | NCI-H226 lung 98.3% | NCI-H322M lung 114% | HOP-62 NSCLC 106% | HOP-92 NSCLC 117% | NCI-H522 lung 89.3% | A549/ATCC NSCLC 103% | 786-0 renal 27.9% | COLO 205 colon 112% | DU-145 prostate 108% | K-562 leukemia 59.3% | MALME-3M melanoma 112% | MDA-MB-231 breast 96% | SF-268 CNS 110% | SF-295 CNS 111% | SF-539 CNS 108% | UACC-257 melanoma 104%

O=C(Nc1cccc(Cl)c1)Oc1c(Br)c(Br)c(Br)c(Br)c1Br
inactive: NCI-H23 lung 91% | NCI-H226 lung 81.3% | NCI-H322M lung 107% | HOP-62 NSCLC 56.1% | HOP-92 NSCLC 66.5% | NCI-H522 lung 58.8% | A549/ATCC NSCLC 73.7% | 786-0 renal 93.8% | COLO 205 colon 100% | DU-145 prostate 105% | K-562 leukemia 78.5% | MALME-3M melanoma 90.7% | MDA-MB-231 breast 103% | SF-268 CNS 91.4% | SF-295 CNS 79.2% | SF-539 CNS 98.1% | UACC-257 melanoma 69.4% | M14 melanoma 90.9%

COc1cc(COC(=O)CCCCC[P+](c2ccccc2)(c2ccccc2)c2ccccc2)c(OC)c2c1OCO2
inactive: NCI-H23 lung 51.9% | NCI-H226 lung 67.6% | NCI-H322M lung 84.1% | HOP-62 NSCLC 79.2% | HOP-92 NSCLC 20.1% | NCI-H522 lung 50.2% | A549/ATCC NSCLC 81.2% | 786-0 renal 91.9% | COLO 205 colon 71.4% | DU-145 prostate 83.5% | K-562 leukemia 19.4% | MDA-MB-231 breast 70.2% | SF-268 CNS 75.1% | SF-295 CNS 76.9% | SF-539 CNS 78.2% | UACC-257 melanoma 15.6% | M14 melanoma 43.3%
active: MALME-3M melanoma 5.27%

Cc1cn(-c2cc(C(=O)Nc3cccc(C#Cc4cccc5[nH]nc(N)c45)c3)cc(C(F)(F)F)c2)cn1
inactive: NCI-H23 lung 44.1% | NCI-H226 lung 33.1% | NCI-H322M lung 68.4% | HOP-62 NSCLC 45.1% | HOP-92 NSCLC 26.4% | NCI-H522 lung 51.7% | A549/ATCC NSCLC 63.2% | 786-0 renal 66.7% | COLO 205 colon 13.8% | DU-145 prostate 72.5% | MDA-MB-231 breast 29.8% | SF-268 CNS 58.6% | SF-295 CNS 67.2% | SF-539 CNS 25.3% | UACC-257 melanoma 18.1% | M14 melanoma 11.5%
active: K-562 leukemia 5.16% | MALME-3M melanoma -12% | RXF 393 renal 1.89%

O=S(=O)(O)c1cc(O)c2c(N=Nc3ccc(Nc4ccccc4)c4c(S(=O)(=O)O)cccc34)cc(S(=O)(=O)O)cc2c1
inactive: NCI-H23 lung 100% | NCI-H226 lung 101% | NCI-H322M lung 120% | HOP-62 NSCLC 100% | HOP-92 NSCLC 101% | NCI-H522 lung 93.5% | 786-0 renal 102% | COLO 205 colon 97.9% | DU-145 prostate 107% | K-562 leukemia 112% | MALME-3M melanoma 130% | MDA-MB-231 breast 102% | RXF 393 renal 109% | SF-268 CNS 101% | SF-295 CNS 105% | SF-539 CNS 96.2% | UACC-257 melanoma 95.6% | M14 melanoma 103%

COc1ccc(C(=O)c2cc(C)c(OC)c(C)c2)c(OC)c1O
active: NCI-H226 lung 7.47% | HOP-92 NSCLC -0.0707% | NCI-H522 lung -9.43% | DU-145 prostate -5.78% | K-562 leukemia 8.52% | SF-539 CNS -10.8% | M14 melanoma -1.65%
inactive: NCI-H23 lung 31.7% | NCI-H322M lung 45.8% | HOP-62 NSCLC 12.9% | A549/ATCC NSCLC 14.5% | 786-0 renal 15.2% | COLO 205 colon 66.8% | MALME-3M melanoma 54.8% | MDA-MB-231 breast 16.8% | RXF 393 renal 35.4% | SF-268 CNS 31.5% | SF-295 CNS 25.2% | UACC-257 melanoma 50.6%

COc1cc(-c2cc(=O)oc3cc(O)ccc23)c(OC)c2c1OCO2
inactive: NCI-H23 lung 83.5% | NCI-H226 lung 86.4% | NCI-H322M lung 89.4% | HOP-62 NSCLC 92.7% | HOP-92 NSCLC 79% | NCI-H522 lung 81.7% | A549/ATCC NSCLC 87% | 786-0 renal 95.6% | COLO 205 colon 102% | DU-145 prostate 101% | K-562 leukemia 90.3% | MALME-3M melanoma 88.7% | MDA-MB-231 breast 93.7% | SF-268 CNS 92.4% | SF-295 CNS 92% | SF-539 CNS 92.1% | UACC-257 melanoma 101% | M14 melanoma 96.5%

O=C(CN1CCOCC1)Nc1ccc2ncnc(Nc3ccc(Oc4cccc(F)c4)c(Cl)c3)c2c1
inactive: NCI-H23 lung 96.7% | NCI-H226 lung 89.8% | NCI-H322M lung 20.1% | NCI-H460 lung 80.2% | HOP-92 NSCLC 67.4% | NCI-H522 lung 20.7% | A549/ATCC NSCLC 66.3% | 786-0 renal 74.3% | COLO 205 colon 91.7% | DU-145 prostate 48.3% | K-562 leukemia 56.8% | MALME-3M melanoma 88.3% | MDA-MB-231 breast 74.3% | SF-268 CNS 70.9% | SF-295 CNS 84.2% | SF-539 CNS 85% | UACC-257 melanoma 89.1% | M14 melanoma 74.5%

— PubChem BioAssay (NCI)
